HT1080 IDH1KD tx – qHTS for induction of synthetic lethality in tumor cells producing 2HG: qHTS for the HT-1080-IDH1KD cell line | AID 686971, 2013 | HT-1080 IDH1 knockdown viability, ATP luminescence, 48 h | Potency, µM (titrated, usually from 46.1 µM), for the others: at the highest dose activity, negative = toxicity, actives largely listed as cytotoxic | 2% of 360,000 active;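 note: potency is the fitted concentration of half-maximal effect; 0% = DMSO wells and -100% = cell-free medium wells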
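Assay cells: HT-1080 with IDH1 knockdown, 750 per well, RPMI/5% FBS. Exposure: 48 h at 37 °C following 2 h pre-incubation. Read: CellTiter-Glo luminescence; fitted concentration-response, curve class assigned.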
DT40 TDP1 CPT – qHTS for Inhibitors of human tyrosyl-DNA phosphodiesterase 1 (TDP1): qHTS in cells in presence of CPT | chicken DT40 Tdp1-/-;hTDP1 cells + 20 nM CPT, ATP luminescence, 48 h | Potency, µM (titrated, usually from 46.2 µM), for the others: at the top dose activity change, negative = growth inhibition, usual class: inhibitors | 12% of 420,000 active; note: potency is the fitted concentration of half-maximal effect; nearly all actives have a fitted effect of over 55% in size
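Chicken DT40 Tdp1-/- cells complemented with human TDP1, 400 cells/well, exposed to compounds plus 20 nM camptothecin for at least 48 h at 37 C; viability read as ATP content by CellTiter-Glo luminescence.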
TDP1 cell noCPT – qHTS for Inhibitors of human tyrosyl-DNA phosphodiesterase 1 (TDP1): qHTS in cells in absence of CPT. DT40 Tdp1-/- hTDP1 cells, no CPT, ATP luminescence, 48 h. Potency, µM (doses to about 46.2 µM), inactives show at the top dose activity change, negative = growth inhibition, most hits filed as inhibitors. 15% of 420,000 active; note: potency is the fitted concentration of half-maximal effect; nearly all actives have a fitted effect of over 55% in size
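Cells were dispensed at 400 per well, compounds added by pin tool, plates incubated ≥48 hr at 37 °C, then CellTiter-Glo added for 30 min at room temperature before luminescence reading. Line: DT40 Tdp1-/- complemented with hTDP1; camptothecin omitted.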
HT1080NT lethal – qHTS for induction of synthetic lethality in tumor cells producing 2HG: qHTS for the HT-1080-NT fibrosarcoma cell line; HT-1080-NT fibrosarcoma viability, CellTiter-Glo ATP luminescence, 48 h; Potency, µM (doses to about 46.1 µM), for the others: at the highest dose activity, negative = less viability, most hits filed as cytotoxic; 1.6% of 360,000 active; AID 686970, 2013;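 note: NT is the 2HG producing partner of a matched IDH1 knockdown line; potency is the fitted concentration of half-maximal effect; 0% = DMSO-treated cells and -100% = media-only wells without cells; nearly all actives have a fitted effect of over 55% in size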
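Viability of the 2HG-overproducing fibrosarcoma line after 48 hours of compound exposure at 37 degrees C was determined by luminescence with CellTiter-Glo, and concentration-effect curves were then fitted and categorized.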
IL1B secr inh – qHTS for Inhibitors of Inflammasome Signaling: IL-1-beta AlphaLISA Primary Screen | AID 743279, 2014 | THP-1 LPS/ATP IL-1B secretion, AlphaLISA, 16 h; stronger effect = lower value | 4.7% of 360,000 active | activity change, % at 57.5 µM; in the data active = activity change below about -50%; inconclusive = mostly about -30% to -49%
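Secreted IL-1B measured by AlphaLISA bead assay after 16 h compound exposure of THP-1 cells; compounds (final up to 57.5 uM) added 1 h before LPS (250 ng/mL) and ATP (1.25 mM) stimulation; lower signal means less secretion.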
The depositor's hits bear a star; ? = inconclusive; . = no result given; [ ] = another dose, or the depositor's remark. Rows were chosen to be rich in hits. Some 19% of all compounds tested hit in one or more screens of this group. Unless noted, calls come from the whole dose curve; as a rule, active = well fitted curve in the direction sought with a large enough effect; inconclusive = small, poorly fitted or top-dose-only effect, or another doubt; inactive = no such curve, though single readings can be large; an effect the other way counts as inactive or inconclusive. Unless noted, % is set by controls: 0 for no effect and ±100 for the full control effect.

SMILES | HT1080 IDH1KD tx | DT40 TDP1 CPT | TDP1 cell noCPT | HT1080NT lethal | IL1B secr inh
CCOC(=O)c1cc(-c2ccccc2)nc2nc(N3CCCCC3)sc12 | 10.5% | ? | ? | 7.7% | 14.6
O=C(NC1CCCCC1)C(c1ccnc2ccccc12)n1c(=O)c(-c2ccco2)nc2ccccc21 (stereo not drawn) | -27.3% | 13µM* | 13µM* | -25.8% | -11.9
COc1ccc(NC(=O)CCc2ccc(OC)c(OC)c2)cn1 | 4.0% | 2.0% | 4.2% | 12.6% | 9.4
COc1ccc(CN2CC(C(=O)NCCc3ccc(C)cc3)CC2=O)cc1 (stereo not drawn) | -10.7% | ? | -9.1% | 4.3% | 16.8
Cc1ccc(S(=O)(=O)N(CCC(=O)Nc2ccc(OC(F)(F)F)cc2)c2ccccc2)cc1 | -9.4% | -12.4% | -25.7% | -16.2% | -28.9
O=C(N/N=C/c1ccc[nH]1)c1ccc(COc2cccc3cccnc23)cc1 | 5.17µM* | -15.6% | -46.9% | ? | -89.2*
COC(=O)c1ccccc1NS(=O)(=O)c1ccc(F)cc1 | 7.5% | ? | -9.8% | 4.0% | 18.5
Cc1cc(C(=O)CN2C(=O)CN(C)C2=O)c(C)n1-c1cccc(S(=O)(=O)N2CCOCC2)c1 | -2.2% | -16.6% | 4.61µM* | 1.8% | -9.6
Cc1ccsc1/C=N/NC(=O)c1nnn(-c2nonc2N)c1-c1ccc2c(c1)OCO2 | -3.7% | ? | -18.3% | 8.3% | -51.9*
O=C(COC(=O)CNS(=O)(=O)c1ccccc1)Nc1ncc(Cl)cc1Cl | -3.4% | 6.4% | 6.51µM* | -6.5% | -16.1
CCOC(=O)c1c2ccc(OCC(=O)N/N=C/c3ccc(C)cc3)cc2n2ccccc12 | 18.4% | ? | 18.4µM* | 11.6% | 3.8
O=c1cc(COc2ccccc2[N+](=O)[O-])nc2sccn12 | -13.1% | -18.9% | -7.1% | -15.2% | 8.7
COc1ccc(C(=O)c2[nH]c(N)c(C(=O)NCCc3c[nH]c4ccccc34)c2-c2c(F)cccc2Cl)cc1 | -6.7% | 16.4µM* | 14.6µM* | -8.7% | -9.5
CCOc1ccccc1NC(=O)CSC1=NN2CCCC(=O)N=C2S1 | -3.4% | -16.9% | ? | 0.0% | 35.0
Cc1cccc(Cn2c(Sc3nc(C)cs3)nc3c2c(=O)[nH]c(=O)n3C)c1 | 2.5% | ? | 18.4µM* | -0.6% | 25.5
Cc1ccc(S(=O)(=O)N2CCC(C(=O)Nc3ccc(S(=O)(=O)N4CCCC4)cc3)CC2)cc1C | -17.8% | ? | 18.4µM* | -19.2% | 4.7
O=C(NCCc1ccccc1)C(=O)c1c(-c2ccccc2)[nH]c2ccccc12 | -0.1% | ? | ? | -13.5% | ?
CC(C)OCCCNC(=O)c1cc(-c2cccs2)nc2ccccc12 | -0.8% | 16.4µM* | ? | -4.7% | 25.3
CCOC(=O)C1=C(COc2ccccc2)NC(=O)NC1c1cccc([N+](=O)[O-])c1 (stereo not drawn) | 3.5% | 3.0% | -9.5% | 5.0% | ?
CC1CCN(c2nc3ccc(C(=O)NCCCN4CCCCC4)cc3s2)CC1 | ? | ? | 23.1µM* | ? | -20.0
CCC(C)C(NC(=O)C1CCC(C)CC1)C(=O)NCCc1ccc(S(N)(=O)=O)cc1 (stereo not drawn) | -3.1% | -1.9% | -18.9% | 3.9% | 5.4
Cc1ccc(C)c(S(=O)(=O)NC(C)C(=O)NCc2ccccn2)c1 (stereo not drawn) | 21.4% | 1.7% | -8.5% | 12.9% | 6.9
COc1ccc(C(=O)C(CCC(CNC(C)(C)C)C(=O)c2ccc(OC)cc2)CNC(C)(C)C)cc1 (stereo not drawn) | 4.61µM* | 5.17µM* | 5.17µM* | ? | -100.9*
CCOC(=O)c1ccc(Nc2nc3ccc(C(=O)c4ccccc4)cc3n3c(C)nnc23)cc1 | . | -22.0% | -18.4% | . | .
COc1ccccc1NC(=O)Cn1nc2c3cc(F)ccc3n(Cc3cccc(C)c3)cc-2c1=O | . | 0.4% | 19.3% | . | .
SMILES | HT1080 IDH1KD tx | DT40 TDP1 CPT | TDP1 cell noCPT | HT1080NT lethal | IL1B secr inh
O=C(CCN1C(=O)c2ccccc2C1=O)N1CCCCCC1 | 17.6% | -0.4% | -5.9% | 23.1% | -13.7
COc1ccc(CCNC(=O)CCc2c(C)nc3c(c(C)nn3-c3ccccc3)c2C)c(OC)c1 | . | 23.1µM* | 16.4µM* | . | .
CC(C)Cn1c(N)c(C(=O)COC(=O)C2Cc3ccccc3CN2S(C)(=O)=O)c(=O)n(C)c1=O (stereo not drawn) | -3.8% | 6.51µM* | 5.17µM* | 0.0% | -9.3
O=C(COc1cccc(F)c1)Nc1nc(-c2ccccn2)cs1 | ? | 5.17µM* | 2.59µM* | -20.6% | 90.4
O=C(CO)[C@@H](O)[C@H](O)[C@@H](O)C(=O)O | . | 13.9% | 8.8% | . | .
COc1ccc2c(C)nc(Nc3nc(C)cc(C)n3)nc2c1 | 0.891µM* | 2.91µM* | 3.26µM* | 0.447µM* | 9.8
Cc1ccc(OCc2nnc(SCC(=O)C(C)(C)C)n2Cc2ccco2)cc1 | 0.6%[9.24 µM] | ? | 16.4µM* | -15.5% | -10.5
Cc1ccc(CN2CCSc3ccc(C(=O)N4CCN(c5ccccc5)CC4)cc32)cc1 | . | ? | -24.3% | . | .
C#C[C@]1(OC(C)=O)CC[C@H]2[C@@H]3CCC4=CC(=O)CC[C@@H]4[C@H]3CC[C@@]21C | . | 8.41µM* | 11.9µM* | . | .
CCC(C)NC(=O)c1ccc(-n2c(-c3ccccc3)cc3c2CCCC3)cc1 (stereo not drawn) | . | 16.4µM* | ? | . | .
Cc1cccc(-n2nnnc2SCC(=O)Nc2cccc(S(N)(=O)=O)c2)c1 | -4.2% | -14.6% | ? | 0.0% | 70.0
Cc1ccc(C)c(NC(=O)Cn2c(=O)n(Cc3ccco3)c(=O)c3oc4ccccc4c32)c1 | . | 16.4µM* | 10.3µM* | . | .
C[C@]12C(=O)N(c3ccc(Cl)cc3)C(=O)N1[C@H]1c3ccccc3OC[C@@H]1[C@H]2c1ccccc1 | -19.1% | ? | ? | -13.0% | -5.8
CCN(C(=O)Cc1c(C(=O)O)c(C)cn1C)c1cccc(Cl)c1 | . | -21.7% | -16.9% | . | .
CSc1nc(Oc2ccc(Cl)cc2)c2sccc2n1 | 5.9% | -15.2% | -5.4% | 14.7% | 26.1
O=C(Cc1cccc2c(=O)cc(-c3ccccc3)oc12)OCCN1CCOCC1 | 1.2% | -5.3% | -10.3% | 18.2% | -14.5
COc1ccc(CNCc2ccc(OC)c3ccccc23)cc1 | -22.7% | ? | ? | -17.3% | -76.4*
Nc1nonc1-n1nnc(C(=O)N/N=C/c2ccc(OCc3ccc(F)cc3)cc2)c1COc1ccccc1 | ? | ? | ? | 18.4µM* | -6.3
